In the supplement of paper PMC9492666:

Legend:
HCC1937 = test: relative cell viability, compound alone, vs DMSO (fraction of DMSO control); higher = less growth inhibition; settings: 72 h
MDA-MB-231 = test: as above; settings: 72 h
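Note: viability read out with the CCK-8 kit in 96-well plates, screening a set of 303 compounds acting on lipid metabolism targets.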

Row | SMILES | relative cell viability (HCC1937) | relative cell viability (MDA-MB-231)
1 | CNC(=O)c1cccc(NC(=O)N2CCC(Oc3ccccc3Cl)CC2)c1 | 0.991 | 0.974
2 | CCCC[S+]([O-])c1sc2nc(-c3cccs3)cc(-c3ccccc3)c2c1N (centres undefined) | 0.85 | 0.806
3 | NC(CO)C(=O)O (racemic) [DL-Serine] | 0.683 | 0.77
4 | C[C@H](CCOc1cccc(CC(=O)O)c1)N(Cc1cccc(C(F)(F)F)c1Cl)CC(c1ccccc1)c1ccccc1 [RGX-104 free Acid] | 0.613 | 0.863
5 | O=C(O)/C=C/c1ccc(O)c(O)c1 [Caffeic Acid] | 0.72 | 0.874
6 | O=C(Nc1ccccc1)c1cc([N+](=O)[O-])ccc1Cl | 1.08 | 1.03
7 | COc1ccc2[nH]cc(CCNC(C)=O)c2c1 [Melatonine] | 0.76 | 0.783
8 | CC(C)[C@H]1CC[C@H](C(=O)N[C@H](Cc2ccccc2)C(=O)O)CC1 [Nateglinide] | 0.682 | 0.869
9 | COc1ccc(C2(CNC(=O)c3ccc(NC(=O)c4ccco4)cc3)CCOCC2)cc1 | 0.84 | 0.873
10 | CN(C)C(=O)Nc1cccc(-c2ccc(N(C)C)cc2)c1 [Atglistatin] | 0.661 | 0.83
11 | COC(=O)/C=C/c1cccc(N(Cc2ccc(-c3ccc(N(C)C)cc3)cc2)C(=O)C2CCCCC2)c1 [Fexaramine] | 0.805 | 0.924
12 | C[C@@H]1OCC2(CCN(c3cnc(Sc4ccnc(N)c4Cl)c(N)n3)CC2)[C@@H]1N | 0.896 | 0.996
13 | CC(C)OC(=O)C(C)(C)Oc1ccc(C(=O)c2ccc(Cl)cc2)cc1 [Fenofibrate] | 1.16 | 0.955
14 | CCNC1(C(N)=O)CCN(c2ncnc3c2nc(-c2ccccc2Cl)n3-c2ccc(Cl)cc2)CC1 [Otenabant] | 0.906 | 0.915
15 | CCCCCCCCCCC[C@@H](C[C@@H]1OC(=O)[C@H]1CCCCCC)OC(=O)[C@H](CC(C)C)NC=O [Orlistat] | 0.977 | 0.809
16 | CC(C)(Oc1ccc(C(=O)c2ccc(Cl)cc2)cc1)C(=O)O [Choline Fenofibrate] | 0.928 | 1.07

Row | SMILES | relative cell viability (HCC1937) | relative cell viability (MDA-MB-231)
17 | CC1=C(C)C(=O)C(C(CCCCCC(=O)O)c2ccccc2)=C(C)C1=O (centres undefined) [Seratrodast] | 1.37 | 0.809
18 | C=C1C[C@]2(O)O[C@@]3(CC2=C(C)C)[C@@H](C)CC[C@@H]13 [Isocurcumenol] | 0.933 | 0.92
19 | Cn1c2cc([S+](C)[O-])sc2c2cnn(Cc3cccc(N)c3)c(=O)c21 (centres undefined) | 0.688 | 0.96
20 | O=S(=O)(Nc1ccc(C(O)(C(F)(F)F)C(F)(F)F)cc1)c1cccs1 | 1.1 | 1.03
21 | CCOP(=O)(OCC)C(=Cc1cc(C(C)(C)C)c(O)c(C(C)(C)C)c1)P(=O)(OCC)OCC | 0.631 | 0.779
22 | Cc1nc2ccc(C(=O)N3CCC4(CC3)CC(=O)c3c(cnn3C(C)C)C4)cc2[nH]1 | 0.71 | 0.859
23 | c1cc(-c2cnn3cc(-c4ccc(OCCN5CCCCC5)cc4)cnc23)ccn1 [Dorsomorphin] | 0.216 | 0.383
24 | Cc1nc(Nc2cnn(C3CCNCC3)c2)nc2c1N(C)C(=O)c1cc3ccccc3cc1N2C | 0.354 | 0.49
25 | CC(C)=CCC(O)C1=CC(=O)c2c(O)ccc(O)c2C1=O (single isomer, unassigned; (+)) [(+)-Shikonin] | 0.2 | 0.529
26 | CCOc1cc(CC(=O)N[C@@H](CC(C)C)c2ccccc2N2CCCCC2)ccc1C(=O)O [Repaglinide] | 1.02 | 0.938
27 | COc1ccc(-c2coc3cc(O)cc(O)c3c2=O)cc1 [Biochanin A] | 0.813 | 0.729
28 | COc1cc(O)c2c(c1)O[C@H](c1ccc(O)cc1)CC2=O [Sakuranetin] | 0.627 | 0.941
29 | CC[C@@H]1/C=C(\C)C[C@H](C)C[C@H](OC)[C@H]2O[C@@](O)(C(=O)C(=O)N3CCCC[C@H]3C(=O)O[C@H](/C(C)=C/[C@@H]3CC[C@@H](O)[C@H](OC)C3)[C@H](C)[C@@H](O)CC1=O)[C@H](C)C[C@@H]2OC [Ascomycin] | 0.185 | 0.236
30 | CC1(C)C[C@H]2C3=CC[C@@H]4[C@@]5(C)CC[C@H](O)[C@@](C)(CO)[C@@H]5CC[C@@]4(C)[C@]3(C)C[C@H](O)[C@@]2(CO)[C@@H](O)[C@@H]1O [Gymnemagenin] | 1.13 | 1.04
31 | Cc1cc([N+](=O)[O-])ccc1NS(=O)(=O)c1cc(Cl)ccc1Cl | 0.579 | 0.795
32 | O=C1C(SCCO)=C(SCCO)C(=O)c2ccccc21 | 0.777 | 0.875
